Experimental findings from PubChem BioAssay (NCATS) are described below.

Test [1] can be described thus: qHTS Screen of the MIPE 4.0 Collection Against Ewings Sarcoma (TC32) (AID 1259256). Also: nearly all actives have a fitted effect of over 45% in size. In outline: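 Dose series incubated 48 h with cells in RPMI plus 5% FBS, glutamine and penicillin/streptomycin; cell viability then quantified via CellTiter-Glo.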
For orientation: qHTS replaces the single test concentration by a dilution series.

A short description of test [2]: P-glycoprotein substrates identified in KB-8-5-11 adenocarcinoma cell line, qHTS therapeutic library screen (AID 1346987). Also: nearly all actives have a fitted effect of over 65% in size. In short, it runs like this: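 P-gp-mediated resistance screen: KB-8-5-11 cells treated 72 h with compounds in dose-response. CellTiter-Glo viability.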
A short description of test [3]: qHTS of pediatric cancer cell lines to identify multiple opportunities for drug repurposing: Primary screen for TC32 cells (AID 1347089). Also: nearly all actives have a fitted effect of over 60% in size. In short, it runs like this:
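A viability screen of TC32 cells was run over 48 h, with primary MIPE doses spanning 0.78 nM–46 µM and NPC doses 0.59 nM–46 µM. ATP luminescence (CellTiter-Glo) served as the read-out.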

The nature of test [4]: qHTS of pediatric cancer cell lines to identify multiple opportunities for drug repurposing: Primary screen for DAOY cells (AID 1347090). Also: nearly all actives have a fitted effect of over 55% in size. In short, it runs like this:
(§1)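 Viability measured as metabolically active cells via CellTiter-Glo luminescence following 48 hours of compound exposure, 11-point dilutions in confirmatory testing. 500-1,000 cells/well plated 5 hours before dosing; controls were DMSO and 2.3 µM bortezomib.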

Test [5] in a line: qHTS of pediatric cancer cell lines to identify multiple opportunities for drug repurposing: Primary screen for SJ-GBM2 cells (AID 1347091). In short, it runs like this:
as §1

A short description of test [6]: qHTS of pediatric cancer cell lines to identify multiple opportunities for drug repurposing: Primary screen for SK-N-MC cells (AID 1347093). In short, it runs like this: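 Metabolically active cells were quantified by ATP-dependent luminescence (CellTiter-Glo, 15 min at room temperature) following 48 h treatment. Cells had been plated at 500-1,000 per well and settled for 5 h beforehand.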

A short description of test [7]: qHTS of pediatric cancer cell lines to identify multiple opportunities for drug repurposing: Primary screen for BT-37 cells (AID 1347094). In short, it runs like this: (§2)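 Plated cells (500-1,000 per well, growth media) were allowed to settle for 5 hours, treated with compound dilutions for 48 hours, then lysed with CellTiter-Glo for 15 min at room temperature before luminescence reading.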

The nature of test [8]: qHTS of pediatric cancer cell lines to identify multiple opportunities for drug repurposing: Primary screen for NB-EBc1 cells (AID 1347095). In short, it runs like this: as §2
Test [9] can be described thus: qHTS of pediatric cancer cell lines to identify multiple opportunities for drug repurposing: Primary screen for Saos-2 cells (AID 1347097). Also: nearly all actives have a fitted effect of over 40% in size. In short, it runs like this: as §2
Test [10] can be described thus: qHTS of pediatric cancer cell lines to identify multiple opportunities for drug repurposing: Primary screen for NB1643 cells (AID 1347099). Also: nearly all actives have a fitted effect of over 50% in size. In short, it runs like this:
as §2

Test [11] is described as follows: NS1 protein of Zika virus - qHTS assay to identify small molecule inhibitors in human HEK 293 cells (AID 1347053). Also: nearly all actives have a fitted effect of over 55% in size. In short, it runs like this:
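Following 20 h seeding, HEK 293 cells took compound, then 1 h later ZIKV MR766 (MOI = 0.5). Incubation ran 24 h at 37 C before TR-FRET detection of NS1; a drop in signal indicates inhibition.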

Test [12] can be described thus: qHTS of pediatric cancer cell lines to identify multiple opportunities for drug repurposing: Primary screen for A673 cells (AID 1347092). Also: nearly all actives have a fitted effect of over 45% in size. In outline: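 Titration-based qHTS on A673 cells: MIPE compounds spanned 11 points (0.78 nM to 46 µM final), NPC compounds 8 points (0.59 nM to 46 µM final). Viability after 48 h was measured by ATP luminescence.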
The nature of test [13]: qHTS of pediatric cancer cell lines to identify multiple opportunities for drug repurposing: Primary screen for U-2 OS cells (AID 1347096). Also: nearly all actives have a fitted effect of over 50% in size. In short, it runs like this: (§3)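 Viability after 48 h compound treatment at 37C, 500-1,000 cells/well, read as ATP luminescence with CellTiter-Glo. Primary screens used 11-point (MIPE, 0.78 nM-46 µM) or 8-point (NPC, 0.59 nM-46 µM) final concentrations; follow-up screens used 11-point dilutions.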

A short description of test [14]: qHTS of pediatric cancer cell lines to identify multiple opportunities for drug repurposing: Primary screen for SK-N-SH cells (AID 1347098). Also: nearly all actives have a fitted effect of over 65% in size. In short, it runs like this: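 Cells (500-1,000/well) rested 5 h, then received compounds for 48 h; metabolically active cells were measured by CellTiter-Glo luminescence. Final concentrations spanned up to 46 µM (MIPE, 11-point) or 0.59 nM-46 µM (NPC, 8-point) in primary screens, 11-point in follow-ups.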

Test [15] in a line: qHTS of pediatric cancer cell lines to identify multiple opportunities for drug repurposing: Primary screen for LAN-5 cells (AID 1347100). In short, it runs like this: as §3

Records with an inconclusive call do not appear. The source made the active and inactive calls. Calls follow the shape of the dose curve; as a rule, active = well fitted curve in the direction sought with a large enough effect; inconclusive = small, poorly fitted or top-dose-only effect, or another doubt; inactive = no such curve, though single readings can be large; an effect the other way counts as inactive or inconclusive.
Potency is read from the fitted curve at half-maximal effect.

On to `COc1ccc2c(c1OC)C(=O)OC2[C@H]1c2c(cc3c(c2OC)OCO3)CCN1C` (stereo not given in full), for which the Potency result in [1] is “inactive”. Moreover, the Potency is 1.87 µM (active) in test [2]; 1.04 µM (active) in test [3]; 0.469 µM (active) in [4]; 0.132 µM (active) in test [5]; 0.0833 µM (active) in test [6]; 0.611 µM (active) in test [7]. Besides, the Potency in test [8] was 0.372 µM (active); in test [9], 0.235 µM (active); in [10], 1.18 µM (active).
On to `C[C@@H](Oc1ccc2[nH]nc(C=Cc3cnn(CCO)c3)c2c1)c1c(Cl)cncc1Cl`, for which the Potency in test [1] is 0.264 µM (active); in test [2], 0.332 µM (active); in [5], 0.418 µM (active); in test [12] it was 18.7 µM (active); in test [6] it was 7.43 µM (active); in test [7] it was 24.3 µM (active). Moreover, the Potency in test [8] was 0.0935 µM (active); in [14], 0.681 µM (active); in [15] it was 4.18 µM (active). In addition, the Potency result in test [11] and in [13] was “inactive” throughout.
As to `C[C@H]1C[C@H]2[C@@H]3CCC4=CC(=O)C=C[C@]4(C)[C@@H]3C(=O)C[C@]2(C)[C@@]1(O)C(=O)CO`, the Potency entry in test [1], in test [2], in [11], in test [5], in test [7] and in [8] was “inactive” each time. The Potency result in test [13], in [9], in test [14], in test [10] and in [15] was “inactive” in each case.
Regarding `CCCNC(=O)[C@H]1O[C@H]1C(=O)N[C@H](C(=O)N1CCC[C@@H]1C(=O)OC)C(C)CC` (stereo not given in full), the Potency is 5.26 µM (active) in test [1]; 23.5 µM (active) in test [5]; 2.35 µM (active) in [12]; 2.64 µM (active) in test [6]; 17.2 µM (active) in test [7]; 16.6 µM (active) in test [8]. For the same molecule, the Potency in test [9] is 2.96 µM (active); in test [10] it was 9.35 µM (active); in test [15], 10.5 µM (active). Further, the Potency entry in [2] is “inactive”.
Consider `COc1cccc2c1C(=O)c1c(O)c3c(c(O)c1C2=O)C[C@@](O)(C(=O)CO)C[C@@H]3O[C@H]1C[C@H](N)[C@H](OC2CCCCO2)[C@H](C)O1` (stereo not given in full), for which the Potency in [1] was 0.0037 µM (active); in test [2] it was 5.26 µM (active); in [11] it was 2.96 µM (active); in test [5], 1.18 µM (active); in [12] it was 2.35 µM (active); in test [6], 0.833 µM (active). The Potency in test [7] was 1.93 µM (active); in test [8], 0.296 µM (active); in test [15], 0.469 µM (active). For the same molecule, the Potency result in test [13], in test [9] and in [14] was “inactive” throughout.
On to `CCCCCCCCc1ccc(CCC(N)(CO)CO)cc1`, for which the Potency in test [1] was 18.7 µM (active); in test [2] it was 23.5 µM (active); in test [11] it was 9.35 µM (active); in test [5], 14.8 µM (active); in [12], 4.69 µM (active); in test [6], 1.87 µM (active). The Potency in [7] is 21.7 µM (active); in test [8], 16.6 µM (active); in test [9] it was 18.7 µM (active); in [10] it was 18.7 µM (active); in test [15], 26.4 µM (active).
Consider `CCOC(=O)[C@H](CCc1ccccc1)N[C@@H](C)C(=O)N1[C@@H](C(=O)O)C[C@H]2CCC[C@@H]21`, for which the Potency in test [1] is 16.6 µM (active); in test [2] it was 10.5 µM (active); in test [4], 14.8 µM (active); in [12] it was 9.35 µM (active); in [6] it was 1.87 µM (active); in test [7] it was 21.7 µM (active). Further, the Potency in [8] was 18.7 µM (active); in test [13], 18.7 µM (active); in test [9] it was 14.8 µM (active); in [14], 4.82 µM (active); in [10] it was 3.32 µM (active); in test [15], 13.2 µM (active).
With `N#Cc1ccc(COC[C@H]2O[C@@H](n3c(NCc4ccc(Cl)c(Cl)c4)nc4c(N)ncnc43)[C@@H](O)[C@@H]2O)cc1`, the Potency in test [1] was 5.26 µM (active); in test [12], 7.43 µM (active); in test [6], 20.9 µM (active); in test [14], 19.2 µM (active); in test [10] it was 18.7 µM (active); in test [15], 16.6 µM (active). For the same molecule, the Potency entry in test [2], in test [13] and in [9] was “inactive” in each case.
As to `C[C@H]1[C@@H](OC(=O)CCC(=O)O)O[C@@H]2O[C@@]3(C)CC[C@@H]4[C@H](C)CC[C@@H]1[C@@]24OO3`, the Potency in test [1] is 9.35 µM (active); in test [2] it was 16.6 µM (active); in test [3], 14.7 µM (active); in test [12] it was 5.9 µM (active); in [6], 0.935 µM (active); in [7], 3.85 µM (active). Further, the Potency in test [8] was 1.66 µM (active); in test [14], 13.6 µM (active); in [10], 4.18 µM (active); in test [15] it was 3.32 µM (active). Besides, the Potency result in test [13] and in [9] was “inactive” throughout.
Consider `CC(=O)SCC(Cc1ccccc1)C(=O)NCC(=O)OCc1ccccc1` (stereo not given), for which the Potency in test [1] is 0.743 µM (active); in [5], 5.9 µM (active); in [12] it was 0.59 µM (active); in test [6], 0.187 µM (active); in test [7] it was 0.344 µM (active); in [8] it was 1.66 µM (active). Further, the Potency in [13] was 3.72 µM (active); in [9] it was 4.69 µM (active); in test [14], 0.271 µM (active); in test [15], 0.296 µM (active). Further, the Potency entry in test [2] and in test [11] was “inactive” each time.
